Test results as given in PubChem BioAssay (NCI).
About 83,000 compounds went through this panel and 20% of them were active in at least one assay; those are over-represented in the sample as a whole.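 Plates (96-well) were seeded with cells, treated with compound at one concentration, and incubated for 48 hours before percent growth was determined.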 Unmarked numbers belong to inactive results. Active and inactive are the calls of the source. How the source made its calls: active means growth percent below 10; inactive means the rest.

Legend:
Experiment in all cases: NCI-60 one-dose screen, 48 h (100 = growth as untreated, 0 = no growth, -100 = all killed)
Details in all cases: 10 µM unless noted
EKVX NSCLC = system: EKVX NSCLC
SN12C renal = system: SN12C renal
UO-31 renal = system: UO-31 renal
TK-10 renal = system: TK-10 renal
ACHN renal = system: ACHN renal
CAKI-1 renal = system: CAKI-1 renal
A498 renal = system: A498 renal
CCRF-CEM leukemia = system: CCRF-CEM leukemia
MOLT-4 leukemia = system: MOLT-4 leukemia

Compound	growth (EKVX NSCLC)	growth (SN12C renal)	growth (UO-31 renal)	growth (TK-10 renal)	growth (ACHN renal)	growth (CAKI-1 renal)	growth (A498 renal)	growth (CCRF-CEM leukemia)	growth (MOLT-4 leukemia)
CC(=C(c1ccc(OCCN2CCCCC2)cc1)c1ccc(OCCN2CCCCC2)cc1)c1ccc(Cl)cc1	-86.4% (active)	-91.1% (active)	-96% (active)	-88.5% (active)	-99.1% (active)	-98.4% (active)	-85.9% (active)	-71.5% (active)	-71.2% (active)
NC1=Nc2cc(OCCCCN3Cc4ccccc4C3)c(OCC3CC3)cc2C12CCCC2	64.7%	66.5%	43.2%	87.1%	65.7%	1.68% (active)	-0.354% (active)	37.7%	29.9%
CC1=C(C(=O)Nc2nc(-c3ccc(Cl)cc3)cs2)[C@H](c2ccc(O)cc2)NC(=O)N1	94.1%	107%	78.3%	103%	105%	91%	99.4%	116%	94.2%
COc1cc(-c2nc3c(ncc4ccc(=O)n(-c5ccccc5)c43)s2)cc(OC)c1OC	53.3%	73.9%	24.9%	54%	79%	67.4%	6.71% (active)	74.1%	69.5%
CCOC(=O)C(=CNc1cnc(Nc2ccc(N3CCOCC3)cc2)nc1Oc1ccc(OC)cc1)C(=O)OCC	87.1%	26.6%	11.3%	-26% (active)	19%	25.1%	42.1%	37.7%	60.5%
Ic1ccccc1I		105%	78.6%	105%	104%	105%	106%	42.6%	101%
Cc1nc2sc(C(=O)Nc3cccc(Br)c3C)c(N)c2cc1C(O)c1ccccc1 (stereo not drawn)	39.7%	8.12% (active)	30.9%	44.7%	21.9%	20.4%	-12.8% (active)	17.2%	12%
N#CSc1c[nH]c2cccc(/C=C/C(=O)/C=C(O)/C=C/c3cccc4[nH]cc(SC#N)c34)c12	-23.9% (active)	-71.2% (active)	-87.3% (active)	-44.8% (active)	-85.6% (active)	-70% (active)	-12.7% (active)	-22.1% (active)	-39% (active)
Nc1nc(N)c2c(n1)NC(c1cccc(Nc3ccnc4cc(C(F)(F)F)ccc34)c1)CC(c1ccccc1)=N2 (stereo not drawn)	51.5%	65.4%	62.6%	83.1%	75.8%	42.7%	77.8%	32.4%	6.47% (active)
Cc1ccc(-c2nc3nc(-c4ccccc4)nc(N4CCCN(S(C)(=O)=O)CC4)c3o2)cc1	93.7%	71.8%	59.3%	66.9%	46.1%	63.4%	94.3%	63.9%	56.3%
COc1cccc(/C=C/C(=O)c2cccc(Nc3nc(Nc4ccccc4)nc(Nc4ccccc4)n3)c2)c1	78.6%	106%	56.9%	77.5%	86%	84.4%	94.7%	43.8%	58.8%
CCOC(=O)c1c(C)nc2ccccc2c1/C=C/c1ccccc1	63.6%	88.3%	60.7%	92.5%	72.7%	59.5%	76%	45.8%	23.6%
COc1ccc(C(=O)Cn2c(C(=O)c3ccc(Cl)cc3)nc3ccccc32)cc1	90.9%	65.1%	54.7%	99.6%	65.5%	63.5%	77.9%	39.2%	48.5%
COc1ccc(/C=C/c2ccc3ccccc3n2)c(OC)c1	79.3%	80.1%	65.4%	111%	87%	73.6%	59.5%	49%	58.3%
CC1=C2[C@@H](CC1)[C@]1(C)O[C@@](c3ccccc3)(C[C@H]1OC(=O)CO)[C@H]2OC(=O)/C=C/c1ccccc1	83.4%	41.4%	-8.71% (active)	111%	2.46% (active)	72.2%	-78.1% (active)	77.5%	70.8%
COc1ccc(/C(C)=C(\c2ccc(Cl)cc2)c2ccc(OCCN3CCCCC3)cc2)cc1	69.1%	69.2%	48.1%	95.7%	77.3%	37.2%	86.8%	37.5%	41.6%
NS(=O)(=O)c1ccc(NC(=O)/C(=C\c2ccc(Cl)cc2Cl)NC(=O)c2ccccc2)cc1	99.6%	94.7%	75.8%	104%	98.2%	88.6%	95%	105%	92.3%
CC(=O)O[C@H]1C[C@@H]2C(C)(C)C(=O)CC[C@@]2(C)c2ccc(C(C)C)cc21	99.3%	107%	91.8%	97.2%	107%	89.6%	100%	108%	108%
CC(C)=CCNc1ncnc2c1ncn2C1OC(CO)C(O)C1O (stereo not drawn)	41.1% [1 mM]	-2.66% [1 mM] (active)	-72.4% [1 mM] (active)	-10.5% [1 mM] (active)	2.42% [1 mM] (active)	-36.9% [1 mM] (active)	-54.2% [1 mM] (active)	-56.6% [1 mM] (active)	-26.6% [1 mM] (active)

Compound	growth (EKVX NSCLC)	growth (SN12C renal)	growth (UO-31 renal)	growth (TK-10 renal)	growth (ACHN renal)	growth (CAKI-1 renal)	growth (A498 renal)	growth (CCRF-CEM leukemia)	growth (MOLT-4 leukemia)
O=c1cc(-c2ccccc2)[nH]c2ncc(-c3ccc(F)cc3)n12	87.8%	88.5%	69.2%	105%	88.3%	48.1%	59%	56.3%	39.9%
COc1ccc(/C=C/C(c2cc(OC)c(OC)c(OC)c2)n2cncn2)cc1 (stereo not drawn)	66%	62%	64.4%	48.5%	57.5%	51.6%	36.4%		39.4%
COc1cccc(/C=C/C(=O)c2cc3c(N)c(C(=O)Nc4cccc5ccccc45)sc3nc2C)c1	39.9%	-27.9% (active)	16.9%	32%	35%	17.2%	4.07% (active)	7.04% (active)	16.8%
O=S(=O)(Nc1cc(Sc2cccc3cccnc23)c(O)c2ccccc12)c1ccccc1		29.6%	23.7%	23.4%	16.9%	25.9%	70.4%	4.22% (active)	-7.99% (active)
Cc1ccc(CNc2c3ccccc3nc3ccccc23)cc1	37.9%	24.9%	12%	35.8%	14%	18.6%	7.64% (active)	20.9%	4.29% (active)
CC1=CCC(OC(=O)C(C)(C)CC(O)(C(C)O)C(O)C2(C)C=CC(Cc3ccc(C(C)C)cc3)(C(C)C)CC2)(C(C)C)CC1 (stereo not drawn)	98.3%	105%	81.5%	86.4%	102%	94.6%	76.2%	79.2%	94.1%
C=C1C(=O)O[C@H]2[C@H]1CC/C(CNC(=O)c1c[nH]c3ccc(F)cc13)=C\CC[C@@]1(C)O[C@@H]21	60.3%	47.5%	-79.2% (active)	-51.7% (active)	-18% (active)	16.2%	15.4%	-21% (active)	-39.7% (active)
O=C1c2cccc3cccc(c23)C(=O)N1C/C=C/c1ccc2c3c(cccc13)C(=O)N(CCO)C2=O		75.7%	48.1%	98.7%	34.1%	63.1%	74.7%	83.3%	80%
CC(C)(C)c1cc(Cl)c(O)c(CNCCO)c1	101%	109%	99.7%	105%	110%	94.1%	89.4%	110%	115%
C=C1C(=O)O[C@H]2[C@H]1CC/C(COC(=O)c1cc3cc(Cl)ccc3[nH]1)=C\CC[C@@]1(C)O[C@@H]21		-61.2% (active)	-93.6% (active)	-99.3% (active)	-89.2% (active)	-89.8% (active)	-11.9% (active)	-24.8% (active)	-21% (active)
O=C(NCc1cccc(CNC(=O)Nc2nc3ccccc3[nH]2)c1)Nc1nc2ccccc2[nH]1	11%	-52.2% (active)	62.6%	-32.7% (active)	70.2%	31.6%	-31% (active)	30.3%	-16.1% (active)
CN1CCN(CC(=O)Nc2ccc3ncnc(Nc4ccc(Oc5cccc(C(F)(F)F)c5)c(Cl)c4)c3c2)CC1	31.1%	51.3%	21.7%	41.6%	-63.2% (active)	-18.7% (active)	36.3%	6.92% (active)	-7.18% (active)
COc1ccc(C(O)c2cc3c(N)c(C(=O)Nc4cccc(Cl)c4C)sc3nc2C)cc1 (stereo not drawn)	35%	13.6%	17.9%	44.1%	24.7%	13.8%	-24.7% (active)	10.1%	15.2%
C=CCn1c(SCC(=O)Nc2ccc(/C(C)=N/O)cc2)nnc1-c1cc(-c2ccc(S(N)(=O)=O)cc2)nc2ccccc12	91.8%	77.7%	74.5%	121%	96.9%	51.9%	89.2%	45.8%	37.9%
CCN(CC)CCCN1C(=O)c2c(c(C)c3c(oc4ccc(O)cc43)c2C)C1=O	101%	63.4%	63.7%	-27.4% (active)	25.9%	82.4%	94.8%	-19.7% (active)	83.2%
COc1ccc(C2=CC(c3cc(OC)c(OC)c(OC)c3)n3ncnc3N2)cc1 (stereo not drawn)	66.7%	38.4%	41.3%	62%	32.4%	21.7%	-5.66% (active)	13.8%	17.3%
Cc1ccc(/C=C(\C#N)n2nnc3cc(F)c(F)cc32)cc1	30.9%	2.07% (active)	13.2%	22.4%	22.5%	32.6%	13%	5.57% (active)	-2.32% (active)
NC(N)=NS(=O)(=O)c1ccc(NC2=C(I)C(=O)c3ncccc3C2=O)cc1	105%	101%	75.1%	118%	93.2%	90.4%	97.2%	107%	103%
